Measurements: PubChem BioAssay (EPA / NIEHS)
Values joined by “and” are separate entries in the source; they are usually repeats but may differ in a detail not shown here. Identical values can stand only once. Records with an inconclusive call do not appear. Active and inactive are the calls of the source. The calls were made as follows, unless noted: active = hit-call score of the fitted dose curve at least 0.9, where 1 is the maximum; inactive = score below 0.9.

System: not listed separately
Assay: CCTE_Shafer_MEA_acute_per_network_burst_spike_number_std: CCTE's Neural Acute Assay for Standard Deviation of Number of Spikes in a Network Burst, Shafer Lab (AID 2284020);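 also: fitted for decrease in spike-number SD versus DMSO so actives lower it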
Outline: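 Primary rat cortical neurons on 48-well MEAs (16 electrodes/well) recorded at DIV 13 or 15: 40-min baseline, then 40 min with compound (0.03-40 uM), 37 C. Value is percent change in SD of spikes per network burst, relative to DMSO.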

Row | SMILES | outcome | AC50
1 | CC1(C)CCC[C@]2(C)[C@H]3CCO[C@]3(C)CC[C@@H]12 | inactive | 
2 | O=CN1CCOCC1 | inactive | 
3 | O=C(Nc1ccc2c(O)c(N=Nc3ccc(N=Nc4ccc(S(=O)(=O)O)cc4)cc3)c(S(=O)(=O)O)cc2c1)c1ccccc1 | inactive | 
4 | Oc1c(Cl)cc(Cl)c(Cl)c1Cc1c(O)c(Cl)cc(Cl)c1Cl |  | 0.153 µM (active)
5 | CC(CN=Cc1ccccc1O)N=Cc1ccccc1O (stereo not drawn) | inactive | 
6 | COCCc1ccc(OCC(O)CNC(C)C)cc1 (stereo not drawn) | inactive | 
7 | CN(C)C(=S)SC(=S)N(C)C | inactive | 
8 | C=CC(C)(O)CCC=C(C)C (stereo not drawn) | inactive | 
9 | CCOC(=O)C(C#N)=C(c1ccccc1)c1ccccc1 | inactive | 
10 | CCCCCCC(CO)CCCC (stereo not drawn) | inactive | 

System: not listed separately
Assay: CCTE_Shafer_MEA_acute_per_network_burst_electrodes_number_mean: CCTE's Neural Acute Assay for Mean Number of Electrodes in a Network Burst, Shafer Lab (AID 2284021);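 also: curves fitted for decreases only so hits reduce electrodes per burst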
Outline: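 Rat primary cortical neurons on 48-well MEAs, DIV 13 or 15, were treated at 0.03-40 uM. Spikes were detected at 8x rms noise and recorded at 37 C. The mean electrodes per network burst in a 40 min exposure recording was expressed as percent change from a 40 min baseline.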

Row | SMILES | outcome | AC50
11 | CC1(C)CCC[C@]2(C)[C@H]3CCO[C@]3(C)CC[C@@H]12 | inactive | 
12 | O=CN1CCOCC1 | inactive | 
13 | O=C(Nc1ccc2c(O)c(N=Nc3ccc(N=Nc4ccc(S(=O)(=O)O)cc4)cc3)c(S(=O)(=O)O)cc2c1)c1ccccc1 | inactive | 
14 | Oc1c(Cl)cc(Cl)c(Cl)c1Cc1c(O)c(Cl)cc(Cl)c1Cl |  | 0.54 µM (active)
15 | CC(CN=Cc1ccccc1O)N=Cc1ccccc1O (stereo not drawn) | inactive | 
16 | COCCc1ccc(OCC(O)CNC(C)C)cc1 (stereo not drawn) | inactive | 
17 | CN(C)C(=S)SC(=S)N(C)C | inactive | 
18 | C=CC(C)(O)CCC=C(C)C (stereo not drawn) | inactive | 
19 | CCOC(=O)C(C#N)=C(c1ccccc1)c1ccccc1 | inactive | 
20 | CCCCCCC(CO)CCCC (stereo not drawn) |  | 0.0774 µM (active)

System: not listed separately
Assay: CCTE_Shafer_MEA_acute_network_burst_percentage: CCTE's Neural Acute Assay for Percentage of Network Bursts, Shafer Lab (AID 2284022);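 also: curves fitted for loss so actives lower network burst percentage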
Outline: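 Rat primary cortical neuron networks on 48-well MEA plates, DIV 13 or 15, treated acutely with compound (0.03-40 uM, at least three wells). Percent of spikes within network bursts compared between 40-min recordings before and during exposure at 37 C, expressed as percent change.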

Row | SMILES | outcome | AC50
21 | CC1(C)CCC[C@]2(C)[C@H]3CCO[C@]3(C)CC[C@@H]12 | inactive | 
22 | O=CN1CCOCC1 | inactive | 
23 | O=C(Nc1ccc2c(O)c(N=Nc3ccc(N=Nc4ccc(S(=O)(=O)O)cc4)cc3)c(S(=O)(=O)O)cc2c1)c1ccccc1 | inactive | 
24 | Oc1c(Cl)cc(Cl)c(Cl)c1Cc1c(O)c(Cl)cc(Cl)c1Cl |  | 0.454 µM (active)
25 | CC(CN=Cc1ccccc1O)N=Cc1ccccc1O (stereo not drawn) | inactive | 
26 | COCCc1ccc(OCC(O)CNC(C)C)cc1 (stereo not drawn) | inactive | 
27 | CN(C)C(=S)SC(=S)N(C)C |  | 3.39 µM (active)
28 | C=CC(C)(O)CCC=C(C)C (stereo not drawn) |  | 0.003 µM (active)
29 | CCOC(=O)C(C#N)=C(c1ccccc1)c1ccccc1 | inactive | 
30 | CCCCCCC(CO)CCCC (stereo not drawn) | inactive | 

System: not listed separately
Assay: CCTE_Shafer_MEA_acute_cross_correlation_HWHM: CCTE's Neural Acute Assay for Cross Correlation at Half Width at Half Maximum, Shafer Lab (AID 2284026);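 also: percent change per well from pre-dose baseline in spike cross-correlogram half width; hits are a decrease in cross-correlogram half width relative to DMSO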
Outline: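 Rat primary cortical neurons on 48-well MEA plates; 40-min baseline and 40-min post-exposure recordings at 37 C on DIV 13 or 15, compounds 0.03-40 uM. Spikes detected at 8x rms noise; percent change in cross-correlogram HWHM per well vs baseline.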

Row | SMILES | outcome | AC50
31 | CC1(C)CCC[C@]2(C)[C@H]3CCO[C@]3(C)CC[C@@H]12 | inactive | 
32 | O=CN1CCOCC1 | inactive | 
33 | O=C(Nc1ccc2c(O)c(N=Nc3ccc(N=Nc4ccc(S(=O)(=O)O)cc4)cc3)c(S(=O)(=O)O)cc2c1)c1ccccc1 | inactive | 
34 | Oc1c(Cl)cc(Cl)c(Cl)c1Cc1c(O)c(Cl)cc(Cl)c1Cl | inactive | 
35 | CC(CN=Cc1ccccc1O)N=Cc1ccccc1O (stereo not drawn) |  | 15 µM (active)
36 | COCCc1ccc(OCC(O)CNC(C)C)cc1 (stereo not drawn) | inactive | 
37 | CN(C)C(=S)SC(=S)N(C)C | inactive | 
38 | C=CC(C)(O)CCC=C(C)C (stereo not drawn) | inactive | 
39 | CCOC(=O)C(C#N)=C(c1ccccc1)c1ccccc1 | inactive | 
40 | CCCCCCC(CO)CCCC (stereo not drawn) |  | 4.38 µM (active)

System: not listed separately
Assay: CCTE_Shafer_MEA_acute_synchrony_index: CCTE's Neural Acute Assay for Synchrony, Shafer Lab (AID 2284027);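 also: network synchrony index of spontaneous spiking in primary rat cortical neurons on MEAs; fitted for loss of signal so actives lower synchrony relative to DMSO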
Outline: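 Spontaneous firing of mature rat cortical networks is captured extracellularly on microelectrode arrays at 37 C, with wells needing ≥10 active electrodes. Each compound (0.03-40 uM) is judged by the change in synchrony index from baseline over 40 min.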

Row | SMILES | outcome | AC50
41 | CC1(C)CCC[C@]2(C)[C@H]3CCO[C@]3(C)CC[C@@H]12 | inactive | 
42 | O=CN1CCOCC1 | inactive | 
43 | O=C(Nc1ccc2c(O)c(N=Nc3ccc(N=Nc4ccc(S(=O)(=O)O)cc4)cc3)c(S(=O)(=O)O)cc2c1)c1ccccc1 |  | 15 µM (active)
44 | Oc1c(Cl)cc(Cl)c(Cl)c1Cc1c(O)c(Cl)cc(Cl)c1Cl |  | 0.203 µM (active)
45 | CC(CN=Cc1ccccc1O)N=Cc1ccccc1O (stereo not drawn) | inactive | 
46 | COCCc1ccc(OCC(O)CNC(C)C)cc1 (stereo not drawn) | inactive | 
47 | CN(C)C(=S)SC(=S)N(C)C | inactive | 
48 | C=CC(C)(O)CCC=C(C)C (stereo not drawn) | inactive | 
49 | CCOC(=O)C(C#N)=C(c1ccccc1)c1ccccc1 | inactive | 
50 | CCCCCCC(CO)CCCC (stereo not drawn) |  | 4.68 µM (active)

Target: Estrogen receptor (Homo sapiens) (UniProt P03372)
Sequence (P03372 whole entry, looked up): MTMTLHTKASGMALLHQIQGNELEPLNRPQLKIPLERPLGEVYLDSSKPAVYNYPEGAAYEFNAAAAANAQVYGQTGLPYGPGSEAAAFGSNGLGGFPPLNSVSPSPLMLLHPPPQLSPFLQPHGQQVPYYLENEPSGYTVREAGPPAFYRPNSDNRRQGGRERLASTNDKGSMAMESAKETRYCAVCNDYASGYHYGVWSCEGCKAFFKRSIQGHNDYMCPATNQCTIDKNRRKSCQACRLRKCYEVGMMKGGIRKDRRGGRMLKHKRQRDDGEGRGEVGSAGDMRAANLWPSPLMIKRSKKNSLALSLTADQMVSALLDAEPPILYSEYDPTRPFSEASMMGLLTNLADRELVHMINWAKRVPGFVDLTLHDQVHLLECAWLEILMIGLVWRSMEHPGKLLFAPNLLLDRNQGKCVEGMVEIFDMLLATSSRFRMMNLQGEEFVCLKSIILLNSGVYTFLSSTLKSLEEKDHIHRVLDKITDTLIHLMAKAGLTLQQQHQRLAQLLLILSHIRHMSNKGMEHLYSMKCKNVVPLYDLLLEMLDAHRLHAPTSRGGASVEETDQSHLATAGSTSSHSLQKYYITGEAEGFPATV
Assay: CCTE_Deisenroth_AIME_384WELL_LUC_Active: CCTE's 384-well Estrogen Receptor Transactivation Assay with AIME metabolic competence (ERTA luciferase; metabolism positive), Deisenroth Lab (AID 2284030; active = hit-call score of the fitted dose curve at least 0.9, where 1 is the maximum)
Outline: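 Chemicals (10-point, 0.002-200 uM) were first incubated 2 hours with alginate-immobilized induced male Sprague Dawley rat liver S9. The conditioned medium was then applied to VM7Luc4E2 cells for 24 hours, with ER luciferase induction read by luminescence relative to 17beta-estradiol.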

Row | SMILES | outcome
51 | CS(=O)(=O)OCCCCOS(C)(=O)=O | inactive
52 | CC(C)CCCCCCc1ccc(OCCOCCO)cc1 | inactive
53 | CCCCCCCCCCCC(=O)OCC(O)CO (stereo not drawn) | inactive

System: not listed separately
Assay: CCTE_Shafer_MEA_dev_firing_rate_mean: CCTE's Neural Network Formation Assay for Mean Firing Rate, Shafer Lab (AID 2284031);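 also: AUC of well mean spike rate recorded on DIV 5 7 9 and 12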;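 as to AC50: curve fitted for loss of firing so AC50 reflects decreased mean firing rate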
Outline: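 Developing rat cortical networks on MEA plates undergo 12-day compound exposure. Firing frequency, averaged across active electrodes, is integrated as area under the curve over four recording days, referenced to DMSO.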

Row | SMILES | outcome | AC50
54 | CN(C)CCOC(C)(c1ccccc1)c1ccccn1 (stereo not drawn) | inactive | 
55 | Oc1c(Cl)cc(Cl)c(Cl)c1Cc1c(O)c(Cl)cc(Cl)c1Cl |  | 894 nM (active) and 1.28 µM (active)
56 | COCCOCCOCCO | inactive | 
57 | COCCc1ccc(OCC(O)CNC(C)C)cc1 (stereo not drawn) | inactive | 
58 | CS(=O)(=O)OCCCCOS(C)(=O)=O | inactive | 
59 | FC(F)(F)COCC(F)(F)F | inactive | 

System: not listed separately
Assay: CCTE_Shafer_MEA_dev_per_burst_spike_percent: CCTE's Neural Network Formation Assay for Percent of Spikes in a Burst, Shafer Lab (AID 2284032);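 as to AC50: fitted as a decrease in burst spike percentage below DMSO baseline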
Method: CCTE_Shafer_MEA_dev assay is conducted using Axion Biosystems 48 well microelectrode array (MEA) plates and Maestro recording system. Each well of the MEA plate contains a grid of 16 microelectrodes embedded in the culture surface. Electrically active cells, such as neurons, can be cultured over the electrodes, and electrical activity in these cells can be recorded extracellularly. The spontaneous firing of neurons is captured from each electrode on a microsecond timescale providing both temporally and spatially precise data. […] The CCTE_Shafer_MEA_dev assay uses primary cultures of rat cortical neurons. Recordings are made on days post-plating 5, 7, 9 and 12. As these cultures mature over time, neural networks develop functional activity and form cohesive networks in which electrical activity can be highly coordinated. CCTE_Shafer_MEA_dev_per_burst_spike_percent is 1 of 19 assay components of the CCTE_Shafer_MEA_dev assay. It measures the percentage of spikes (action potential firings) in a single-electrode burst (temporally-clustered group of spikes) as the total number spikes in bursts divided by the total number of spikes during a recording in a microelectrode array (MEA) using Axion Biosystems Maestro 768 channel amplifier with the AxIS adaptive spike detector. The percent of spikes in bursts is averaged across the actively bursting electrodes to report a well-mean value. To collapse across multiple recordings made on days post-plating 5, 7, 9 and 12, the trapezoidal area-under-the-curve of the component is calculated.Data from the assay component CCTE_Shafer_MEA_dev_per_burst_spike_percent was analyzed into 1 assay endpoint. This assay endpoint, CCTE_Shafer_MEA_dev_per_burst_spike_percent, was analyzed in the negative analysis fitting direction relative to DMSO as the negative control and baseline of activity. Using a type of functional reporter, gain or loss-of-signal activity can be used to understand electrical activity.
On the day prior to culture, each well was coated thoroughly with 150 uL of 0.05% polyethyleneimine (PEI, Sigma Cat P3143) in 50 mM HEPES (Sigma Cat H7523) at a pH of 8. The plate was incubated at 37C for one hour. PEI was rinsed out with 500 uL of sterile water three times. Plates were stored at 4C until the day of culture. This culture was plated at a seeding density of 1.5 x 10^5 cells/well on a 48-well MEA plate, prepared as described above. Cells were administered via a 25 uL media/laminin ([…]; Sigma Cat L2020-1MG) drop directly onto the microelectrode array, as adding the cells with the laminin results in better attachment than pre-coating with laminin. After 2 hours, an additional 475 uL of cortical media was added and the cells returned to the incubator. Exposure starts at day 0 of plating and is continued over twelve days of network development until the experiment is terminated. Cells are fed with fresh medium on DIV 5 and 9, following the recordings on those days. The entire volume of media in the well is exchanged and any vehicle or compound treatment is renewed. Complete details are found in OP-NHEERL/ISTD/SBB/TJS/2015-03-r0 (available on request, email shafer.tim@epa.gov). Measurement of the electrical activity is non-invasive, and recordings can be made from the same plate over multiple different days of the culture. In cortical neurons, this allows for the measurement of extracellular action potentials over the period during which networks form in the MEA plate.

Row | SMILES | outcome | AC50
60 | CN(C)CCOC(C)(c1ccccc1)c1ccccn1 (stereo not drawn) | inactive | 
61 | Oc1c(Cl)cc(Cl)c(Cl)c1Cc1c(O)c(Cl)cc(Cl)c1Cl |  | 1.16 µM (active) and 954 nM (active)
62 | COCCOCCOCCO | inactive | 
63 | COCCc1ccc(OCC(O)CNC(C)C)cc1 (stereo not drawn) | inactive | 
64 | CS(=O)(=O)OCCCCOS(C)(=O)=O | inactive | 
65 | FC(F)(F)COCC(F)(F)F | inactive | 

Target: Estrogen receptor (Homo sapiens) (UniProt P03372)
Assay: CCTE_Deisenroth_AIME_384WELL_LUC_Inactive: CCTE's 384-well Estrogen Receptor Transactivation Assay without AIME metabolic competence (ERTA luciferase; metabolism negative), Deisenroth Lab (AID 2284038; active = hit-call score of the fitted dose curve at least 0.9, where 1 is the maximum;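 also: VM7Luc4E2 breast cells given medium preincubated 2 h with S9-free microspheres; hits raise estrogen receptor luciferase signal so potencies reflect agonists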)
Outline: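 Chemicals (10-point series, 0.002 - 200 uM) were incubated 2 hours with alginate-water microsphere lids lacking S9, then the conditioned medium was transferred to VM7Luc4E2 breast cells for 24 hour. Luciferase induction was read by bioluminescence, fitted upward relative to 17beta-estradiol.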

Row | SMILES | outcome
66 | CS(=O)(=O)OCCCCOS(C)(=O)=O | inactive
67 | CC(C)CCCCCCc1ccc(OCCOCCO)cc1 | inactive
68 | CCCCCCCCCCCC(=O)OCC(O)CO (stereo not drawn) | inactive
